First the molecules themselves.
B1: CCAAGUA (DNA:RNA)
RNA: GGGAGACCGGAAUUCAGAUUGUCCCCAAGUAUUAAAUCCCGUCGUAGCCACCA
DNA 1: CAATCTGAATTCCGGTCTCCC
DNA 2: TGGTGGCTACGACGGGATT
B2: UGACUAA (DNA:RNA)
RNA: B1 RNA with C25U, C26G, A28C, G29U, U30A
DNA 1: CAATCTGAATTCCGGTCTCCC
DNA 2: TGGTGGCTACGACGGGATT
B3: AGAUAAC (DNA:RNA)
RNA: B1 RNA with C25A, C26G, A28U, G29A, U30A, A31C
DNA 1: CAATCTGAATTCCGGTCTCCC
DNA 2: TGGTGGCTACGACGGGATT
B4: CCAGGCC (DNA:RNA)
RNA: B1 RNA with A28G, U30C, A31C
DNA 1: CAATCTGAATTCCGGTCTCCC
DNA 2: TGGTGGCTACGACGGGATT
B5: CUGUCUG (DNA:RNA)
RNA: B1 RNA with C26U, A27G, A28U, G29C, A31G
DNA 1: CAATCTGAATTCCGGTCTCCC
DNA 2: TGGTGGCTACGACGGGATT
B6: GGAUACC (DNA:RNA)
RNA: B1 RNA with C25G, C26G, A28U, G29A, U30C, A31C
DNA 1: CAATCTGAATTCCGGTCTCCC
DNA 2: TGGTGGCTACGACGGGATT
B7: GUCCGGC (DNA:RNA)
RNA: B1 RNA with C25G, C26U, A27C, A28C, U30G, A31C
DNA 1: CAATCTGAATTCCGGTCTCCC
DNA 2: TGGTGGCTACGACGGGATT
B8: CGGCUUG (DNA:RNA)
RNA: B1 RNA with C26G, A27G, A28C, G29U, A31G
DNA 1: CAATCTGAATTCCGGTCTCCC
DNA 2: TGGTGGCTACGACGGGATT
B9: CGGAUGC (DNA:RNA)
RNA: B1 RNA with C26G, A27G, G29U, U30G, A31C
DNA 1: CAATCTGAATTCCGGTCTCCC
DNA 2: TGGTGGCTACGACGGGATT
B10: CACCGGC (DNA:RNA)
RNA: B1 RNA with C26A, A27C, A28C, U30G, A31C
DNA 1: CAATCTGAATTCCGGTCTCCC
DNA 2: TGGTGGCTACGACGGGATT
B11: GGAUGCU (DNA:RNA)
RNA: B1 RNA with C25G, C26G, A28U, U30C, A31U
DNA 1: CAATCTGAATTCCGGTCTCCC
DNA 2: TGGTGGCTACGACGGGATT
B12: GGCUUGC (DNA:RNA)
RNA: GGGAGACCGGAAUUCAGAUUGUCCGGCUUGCUUAAAUCCCGUCGUAGCCACCA
DNA 1: CAATCTGAATTCCGGTCTCCC
DNA 2: TGGTGGCTACGACGGGATT
B13: UAAAUGC (DNA:RNA)
RNA: B12 RNA with G25U, G26A, C27A, U28A
DNA 1: CAATCTGAATTCCGGTCTCCC
DNA 2: TGGTGGCTACGACGGGATT
B14: GGGAUGC (DNA:RNA)
RNA: B12 RNA with C27G, U28A
DNA 1: CAATCTGAATTCCGGTCTCCC
DNA 2: TGGTGGCTACGACGGGATT
B15: CCCCGGC (DNA:RNA)
RNA: B1 RNA with A27C, A28C, U30G, A31C
DNA 1: CAATCTGAATTCCGGTCTCCC
DNA 2: TGGTGGCTACGACGGGATT
B16: UGAAUUG (DNA:RNA)
RNA: B1 RNA with C25U, C26G, G29U, A31G
DNA 1: CAATCTGAATTCCGGTCTCCC
DNA 2: TGGTGGCTACGACGGGATT
B17: GUCUUGC (DNA:RNA)
RNA: B12 RNA with G26U
DNA 1: CAATCTGAATTCCGGTCTCCC
DNA 2: TGGTGGCTACGACGGGATT
B18: UGAAUGC (DNA:RNA)
RNA: B12 RNA with G25U, C27A, U28A
DNA 1: CAATCTGAATTCCGGTCTCCC
DNA 2: TGGTGGCTACGACGGGATT
B19: GACCAGC (DNA:RNA)
RNA: B12 RNA with G26A, U28C, U29A
DNA 1: CAATCTGAATTCCGGTCTCCC
DNA 2: TGGTGGCTACGACGGGATT
B20: GGGGUCA (DNA:RNA)
RNA: B12 RNA with C27G, U28G, G30C, C31A
DNA 1: CAATCTGAATTCCGGTCTCCC
DNA 2: TGGTGGCTACGACGGGATT
B21: AGGUCAC (DNA:RNA)
RNA: B12 RNA with G25A, C27G, U29C, G30A
DNA 1: CAATCTGAATTCCGGTCTCCC
DNA 2: TGGTGGCTACGACGGGATT
B22: CCUAGCG (DNA:RNA)
RNA: B1 RNA with A27U, U30C, A31G
DNA 1: CAATCTGAATTCCGGTCTCCC
DNA 2: TGGTGGCTACGACGGGATT
B23: GAAUCAG (DNA:RNA)
RNA: B12 RNA with G26A, C27A, U29C, G30A, C31G
DNA 1: CAATCTGAATTCCGGTCTCCC
DNA 2: TGGTGGCTACGACGGGATT
B24: UUGAAGG (DNA:RNA)
RNA: B1 RNA with C25U, C26U, A27G, G29A, U30G, A31G
DNA 1: CAATCTGAATTCCGGTCTCCC
DNA 2: TGGTGGCTACGACGGGATT
B25: CUUACUA (DNA:RNA)
RNA: B1 RNA with C26U, A27U, G29C
DNA 1: CAATCTGAATTCCGGTCTCCC
DNA 2: TGGTGGCTACGACGGGATT
B26: UCUCGCU (DNA:RNA)
RNA: B1 RNA with C25U, A27U, A28C, U30C, A31U
DNA 1: CAATCTGAATTCCGGTCTCCC
DNA 2: TGGTGGCTACGACGGGATT
B27: GGGAAUU (DNA:RNA)
RNA: B1 RNA with C25G, C26G, A27G, G29A, A31U
DNA 1: CAATCTGAATTCCGGTCTCCC
DNA 2: TGGTGGCTACGACGGGATT
B28: GCGGCGG (DNA:RNA)
RNA: B12 RNA with G26C, C27G, U28G, U29C, C31G
DNA 1: CAATCTGAATTCCGGTCTCCC
DNA 2: TGGTGGCTACGACGGGATT
B29: GCGGGAU (DNA:RNA)
RNA: B1 RNA with C25G, A27G, A28G, U30A, A31U
DNA 1: CAATCTGAATTCCGGTCTCCC
DNA 2: TGGTGGCTACGACGGGATT
B30: GCGGAUU (DNA:RNA)
RNA: B1 RNA with C25G, A27G, A28G, G29A, A31U
DNA 1: CAATCTGAATTCCGGTCTCCC
DNA 2: TGGTGGCTACGACGGGATT
B31: CGCGGAU (DNA:RNA)
RNA: B1 RNA with C26G, A27C, A28G, U30A, A31U
DNA 1: CAATCTGAATTCCGGTCTCCC
DNA 2: TGGTGGCTACGACGGGATT
B32: GGGGAUU (DNA:RNA)
RNA: B12 RNA with C27G, U28G, U29A, G30U, C31U
DNA 1: CAATCTGAATTCCGGTCTCCC
DNA 2: TGGTGGCTACGACGGGATT
B33: GCGGUUG (DNA:RNA)
RNA: B1 RNA with C25G, A27G, A28G, G29U, A31G
DNA 1: CAATCTGAATTCCGGTCTCCC
DNA 2: TGGTGGCTACGACGGGATT
B34: CGGGGAU (DNA:RNA)
RNA: B1 RNA with C26G, A27G, A28G, U30A, A31U
DNA 1: CAATCTGAATTCCGGTCTCCC
DNA 2: TGGTGGCTACGACGGGATT
B35: GCGGUUC (DNA:RNA)
RNA: B12 RNA with G26C, C27G, U28G, G30U
DNA 1: CAATCTGAATTCCGGTCTCCC
DNA 2: TGGTGGCTACGACGGGATT
B36: GGAGAUU (DNA:RNA)
RNA: B1 RNA with C25G, C26G, A28G, G29A, A31U
DNA 1: CAATCTGAATTCCGGTCTCCC
DNA 2: TGGTGGCTACGACGGGATT
B37: GGGAGAU (DNA:RNA)
RNA: B1 RNA with C25G, C26G, A27G, U30A, A31U
DNA 1: CAATCTGAATTCCGGTCTCCC
DNA 2: TGGTGGCTACGACGGGATT
B38: GGGGGAU (DNA:RNA)
RNA: B12 RNA with C27G, U28G, U29G, G30A, C31U
DNA 1: CAATCTGAATTCCGGTCTCCC
DNA 2: TGGTGGCTACGACGGGATT

For 38 molecules, binding signal results are on record in article PMC9911399, “Two distinct binding modes provide the RNA-binding protein RbFox with extraordinary sequence specificity”.

Numbering of substitutions follows the chain as printed; changes in the protein carry UniProt numbers. Over roughly 16,000 sequences, “ka relative to ugcaugu” has its median near 0.0091; the highest 2% begin near 0.032. This is one part of a sample in which the highest values are shown more often than they occur.

The target of the assay is T1, RBFOX1 RRM (Homo sapiens, UniProt Q9NWB1 109-208).
T1 sequence: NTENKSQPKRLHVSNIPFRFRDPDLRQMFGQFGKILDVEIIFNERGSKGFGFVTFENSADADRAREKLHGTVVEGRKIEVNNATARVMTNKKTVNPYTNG
Description: EMSA; HiTS-Eq, 1 nM pool, 10 min; buffer printed only for the single-RNA assays: 10 mM Tris pH 7.5, 150 mM NaCl, 3.4 mM EDTA, 0.001% NP-40, 30 C. The settings on record: tags: His6 N-terminal (pET28a); label: 5' 32P. The method in brief:
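Purified wild-type or mutant RbFox RRM at increasing concentrations was equilibrated with 1 nM of 5′-radiolabelled RNA carrying 7 randomized nucleotides for 10 min in 50 µL. Unbound RNA was separated by 8% native PAGE and sequenced. Relative association constants came from read-count changes of each RNA species compared with the control reaction, normalised to the cognate motif.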
For orientation: A gel shift assay detects complexes by their altered migration in electrophoresis.
Turning to B1, the binding signal is 0.00123 KA relative to UGCAUGU.

As to B2, the binding signal is 0.00904 KA relative to UGCAUGU.

Regarding B3, the binding signal is 0.00125 KA relative to UGCAUGU.

Consider B4, for which the binding signal is 0.0113 KA relative to UGCAUGU.

In the case of B5, the binding signal is 0.0306 KA relative to UGCAUGU.

On to B6, for which the binding signal was 0.00541 KA relative to UGCAUGU.

On to B7, for which the binding signal is 0.00575 KA relative to UGCAUGU.

In the case of B8, the binding signal is 0.0325 KA relative to UGCAUGU.

On to B9, for which the binding signal was 0.0275 KA relative to UGCAUGU.

As for B10, the binding signal is 0.00645 KA relative to UGCAUGU.

Regarding B11, the binding signal was 0.0261 KA relative to UGCAUGU.

For the molecule B12, the binding signal was 0.0328 KA relative to UGCAUGU.

Take B13: the binding signal is 0.00992 KA relative to UGCAUGU.

In the case of B14, the binding signal was 0.0515 KA relative to UGCAUGU.

Take B15: the binding signal was 0.00228 KA relative to UGCAUGU.

In the case of B16, the binding signal is 0.0261 KA relative to UGCAUGU.

Consider B17, for which the binding signal is 0.0291 KA relative to UGCAUGU.

For B18, the binding signal is 0.0399 KA relative to UGCAUGU.

On to B19, for which the binding signal was 0.00826 KA relative to UGCAUGU.

As for B20, the binding signal is 0.0251 KA relative to UGCAUGU.

Turning to B21, the binding signal is 0.0109 KA relative to UGCAUGU.

As to B22, the binding signal is 0.00608 KA relative to UGCAUGU.

B23: the binding signal was 0.00941 KA relative to UGCAUGU.

Regarding B24, the binding signal was 0.0111 KA relative to UGCAUGU.

For B25, the binding signal was 0.00319 KA relative to UGCAUGU.

Turning to B26, the binding signal is 0.0104 KA relative to UGCAUGU.

On to B27, for which the binding signal is 0.0335 KA relative to UGCAUGU.

Consider B28, for which the binding signal was 0.0288 KA relative to UGCAUGU.

As for B29, the binding signal was 0.0486 KA relative to UGCAUGU.

For the molecule B30, the binding signal is 0.0163 KA relative to UGCAUGU.

In the case of B31, the binding signal is 0.0187 KA relative to UGCAUGU.

Turning to B32, the binding signal is 0.038 KA relative to UGCAUGU.

For B33, the binding signal is 0.0329 KA relative to UGCAUGU.

For B34, the binding signal is 0.0184 KA relative to UGCAUGU.

With B35, the binding signal was 0.0202 KA relative to UGCAUGU.

Regarding B36, the binding signal is 0.0219 KA relative to UGCAUGU.

For B37, the binding signal was 0.0316 KA relative to UGCAUGU.

Regarding B38, the binding signal was 0.0252 KA relative to UGCAUGU.
